Experimental data published in PubChem BioAssay AID1159580 (chemical genetic matrix, 2015).
In all, about 5,500 compounds went through this assay and about 2,000 (36%) were called active. Another 18% or so got no clear call; they are omitted. No stated cut-off is given here; in the data, active means normalized growth mostly below about 0.91 (no sharp cut-off); inconclusive means no clear call, values can overlap the other calls; inactive means mostly above about 0.92. Some of the results follow.

Test: chemical genetic growth profiling, strain panel (AID 1159580);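 further: tested at 20 µM; growth read once vehicle control cultures reached saturation at 30 °C; 1 = growth at the plate median or of vehicle wells; lower values mean less growth of the strain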
Conditions: S. cerevisiae deletion strains, growth OD

Measured: normalized growth

COc1ccc(CC2CCC(=NOC(=O)c3c(Cl)cccc3Cl)CC2)cc1 (stereo not given)
inactive: locus YAR019C, strain CDC15, hits give low values 1.03 | locus YBR135W, strain CKS1, hits give low values 1.04 | locus YBR136W, strain MEC1, hits give low values 1.05 | locus YBR160W, strain CDC28, hits give low values 1.05 | locus YDL017W, strain CDC7, hits give low values 1.04 | locus YDL028C, strain MPS1, hits give low values 1.04 | locus YDL101C, strain DUN1, hits give low values 0.994 | locus YDL108W, strain KIN28, hits give low values 1.04 | locus YDL132W, strain cdc53, hits give low values 1.01 | locus YDL214C, strain PRR2, hits give low values 0.948 | locus YDR052C, strain DBF4, hits give low values 0.99 | locus YDR054C, strain cdc34, hits give low values 1.02 | locus YDR226W, strain ADK1, hits give low values 1.02 | locus YDR477W, strain SNF1, hits give low values 0.956 | locus YER123W, strain YCK3, hits give low values 0.938 | locus YER133W, strain GLC7, hits give low values 0.949 | locus YFL009W, strain cdc4, hits give low values 1.02 | locus YFL029C, strain CAK1, hits give low values 1.03 | locus YFR003C, strain YPI1, hits give low values 1.04 | locus YFR019W, strain FAB1, hits give low values 0.971 | locus YFR028C, strain CDC14, hits give low values 1 | locus YGR040W, strain KSS1, hits give low values 0.957 | locus YGR052W, strain FMP48, hits give low values 0.98 | locus YGR092W, strain DBF2, hits give low values 1.01 | locus YHR079C, strain IRE1, hits give low values 1 | locus YHR082C, strain KSP1, hits give low values 1.03 | locus YHR205W, strain SCH9, hits give low values 1 | locus YIL147C, strain SLN1, hits give low values 1.04 | locus YJL095W, strain BCK1, hits give low values 0.984 | locus YJL157C, strain FAR1, hits give low values 0.962 | locus YJR016C, strain ILV3, hits give low values 1.01 | locus YJR066W, strain TOR1 (second series), hits give low values 0.928 | locus YJR066W, strain TOR1, hits give low values 1.06 | locus YKL048C, strain ELM1, hits give low values 0.976 | locus YKL067W, strain YNK1, hits give low values 0.959 | locus YKL101W, strain HSL1, hits give low values 0.966 | locus YKL193C, strain SDS22, hits give low values 1.02 | locus YKL203C, strain TOR2, hits give low values 1.01 | locus YLR133W, strain CKI1, hits give low values 0.98 | locus YLR403W, strain SFP1, hits give low values 1.01 | locus YML070W, strain DAK1, hits give low values 0.953 | locus YMR001C, strain CDC5, hits give low values 1.03 | locus YMR205C, strain PFK2 (second series), hits give low values 0.962 | locus YMR277W, strain FCP1, hits give low values 1.02 | locus YNL006W, strain LST8, hits give low values 1.05 | locus YNL020C, strain ARK1, hits give low values 0.977 | locus YNL161W, strain CBK1, hits give low values 1.05 | locus YNL183C, strain NPR1, hits give low values 1.05 | locus YNL207W, strain RIO2, hits give low values 1.01 | locus YNL222W, strain SSU72, hits give low values 1.06 | locus YNL307C, strain MCK1 (second series), hits give low values 0.963 | locus YOL078W, strain AVO1, hits give low values 1.03 | locus YOL136C, strain PFK27, hits give low values 0.961 | locus YOR061W, strain CKA2, hits give low values 0.971 | locus YOR119C, strain RIO1, hits give low values 1.03 | locus YOR231W, strain MKK1, hits give low values 1.02 | locus YOR329C, strain SCD5, hits give low values 1.05 | locus YPL031C, strain PHO85, hits give low values 0.952 | locus YPL153C, strain RAD53, hits give low values 0.948 | locus YPL204W, strain HRR25, hits give low values 0.929 | locus YPL209C, strain IPL1, hits give low values 1.04 | locus YPL256C, strain CLN2, hits give low values 0.941 | locus YPR106W, strain ISR1, hits give low values 1.04 | locus YPR111W, strain DBF20, hits give low values 1.04 | strain NNK1, hits give low values 1.03 | strain TSCII, hits give low values 1.02
active: locus YBL105C, strain PKC1, hits give low values 1.06 [resistant] | locus YHR030C, strain SLT2, hits give low values 0.829 | locus YLR113W, strain HOG1, hits give low values 0.854 | locus YPR025C, strain CCL1, hits give low values 1.06 [resistant]
